# Active and inactive are the calls of the source. Rule for the calls: active = hit-call score of the fitted dose curve at least 0.9, where 1 is the maximum; inactive = score below 0.9.
# What was measured:
# [1] = read-out: Interleukin-1 alpha (IL1a), IL1A (gene 3552); test: BSK_KF3CT_IL1a: BioMAP Diversity Plus: KF3CT Assay for Interleukin-1 alpha (IL1a) Biomarker Activity (AID 2283070); conditions: primary human keratinocytes with fibroblasts; actives raise or lower the signal
# Summary of the method: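 Primary human keratinocyte plus foreskin fibroblast co-culture, dosed and measured at 24 h in 96-well plates. IL-1a level quantified by ELISA; bidirectional fit relative to DMSO.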
# [2] = read-out: TIMP metallopeptidase inhibitor 2 (TIMP2), TIMP2 (gene 7077); test: BSK_KF3CT_TIMP2: BioMAP Diversity Plus: KF3CT Assay for TIMP metallopeptidase inhibitor 2 (TIMP2) Biomarker Activity (AID 2283071); conditions: primary human keratinocytes with fibroblasts; actives raise or lower the signal
# Summary of the method: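 Co-culture of human primary keratinocytes and foreskin fibroblasts, measured 24 h after chemical dosing. TIMP-2 quantified by ELISA and fitted in both directions relative to DMSO. Cytotoxicity checked in parallel cultures by SRB total-protein staining.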
# [3] = read-out: Transforming growth factor beta 1 (TGFb1), TGFB1 (gene 7040); test: BSK_KF3CT_TGFb1: BioMAP Diversity Plus: KF3CT Assay for Transforming growth factor beta 1 (TGFb1) Biomarker Activity (AID 2283072); conditions: primary human keratinocytes with fibroblasts; actives raise or lower the signal
# Summary of the method: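 Human keratinocyte/foreskin fibroblast co-culture; TGF-b1 measured by ELISA 24 h after dosing, fitted bidirectionally versus DMSO. Cytotoxicity checked in parallel cultures by total protein (SRB staining, 560 nm).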
# [4] = read-out: C-C motif chemokine 2 (Homo sapiens) (UniProt P13500); test: BSK_KF3CT_MCP1: BioMAP Diversity Plus: KF3CT Assay for Monocyte Chemoattractant Protein 1 (MCP1/CCL2) Biomarker Activity (AID 2283073); conditions: primary human keratinocytes with fibroblasts; actives raise or lower the signal
# Summary of the method: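 Biomarker MCP-1 is measured by ELISA in primary human keratinocytes co-cultured with foreskin fibroblasts, 24 h after chemical treatment; DMSO serves as the negative control and activity baseline.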
# [5] = read-out: Matrix Metallopeptidase 9 (MMP9), MMP9 (gene 4318); test: BSK_KF3CT_MMP9: BioMAP Diversity Plus: KF3CT Assay for Matrix Metallopeptidase 9 (MMP9) Biomarker Activity (AID 2283074); conditions: primary human keratinocytes with fibroblasts; actives raise or lower the signal
# Summary of the method: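 Human keratinocyte and foreskin fibroblast co-culture exposed to chemicals for 24 h; MMP9 biomarker measured by ELISA, bidirectional fitting relative to DMSO; cytotoxicity tracked by SRB total protein staining in parallel cultures.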
# [6] = read-out: urokinase plasminogen activator (uPA), PLAU (gene 5328); test: BSK_KF3CT_uPA: BioMAP Diversity Plus: KF3CT Assay for urokinase plasminogen activator (uPA) Biomarker Activity (AID 2283075); conditions: primary human keratinocytes with fibroblasts; actives raise or lower the signal
# Summary of the method: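 Primary human keratinocyte/foreskin fibroblast co-culture exposed to chemical; uPA measured by ELISA at 24 h. Bidirectional fit versus DMSO, with parallel SRB total-protein staining for cytotoxicity.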
# CD40, CD40 (gene 958) [7] = test: BSK_LPS_CD40: BioMAP Diversity Plus: LPS Assay for CD40 Biomarker Activity (AID 2283076); conditions: primary human HUVEC with PBMC; actives raise or lower the signal
# Summary of the method: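 Using a multiplexed primary human co-culture (umbilical vein endothelium plus PBMC), CD40 was read by ELISA 24 h after dosing, with cytotoxicity tracked by sulforhodamine B staining of parallel cultures and activity fitted bidirectionally versus DMSO.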
# [8] = read-out: E-selectin (Homo sapiens) (UniProt P16581); test: BSK_LPS_Eselectin: BioMAP Diversity Plus: LPS Assay for Eselectin Biomarker Activity (AID 2283077); conditions: primary human HUVEC with PBMC; actives raise or lower the signal
# Summary of the method: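 Dose chemical onto LPS-driven HUVEC/PBMC co-culture; after 24 h, run ELISA for E-selectin; fit up- and down-going responses relative to DMSO control.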
# [9] = read-out: Interleukin-8 (IL8), CXCL8 (gene 3576); test: BSK_LPS_IL8: BioMAP Diversity Plus: LPS Assay for Interleukin-8 (IL8) Biomarker Activity (AID 2283078); conditions: primary human HUVEC with PBMC; actives raise or lower the signal
# Summary of the method: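 In this LPS system, chemical-treated human umbilical vein endothelium/PBMC co-cultures were harvested at 24 h for IL-8 ELISA.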
# [10] = BSK_LPS_SRB: Viability Assessment in the BioMAP Diversity Plus: LPS Assay (AID 2283079); conditions: primary human HUVEC with PBMC;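 note: total protein by sulforhodamine B absorbance as a cytotoxicity measure; measured one day after compound addition; fitted in both directions against DMSO so loss or gain of signal counts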
# Summary of the method: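 Cytotoxicity endpoint in human endothelial–PBMC co-culture: 24 h exposure, then SRB (0.1%) staining, 560 nm read.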
# [11] = read-out: Monocyte Chemoattractant Protein-1 (MCP1), CCL2 (gene 6347); test: BSK_LPS_MCP1: BioMAP Diversity Plus: LPS Assay for Monocyte Chemoattractant Protein-1 (MCP1) Biomarker Activity (AID 2283081); conditions: primary human HUVEC with PBMC; actives raise or lower the signal;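 for AC50: secreted MCP-1 protein quantified by ELISA in culture supernatant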
# Summary of the method: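 Values derive from bidirectional fitting against DMSO of ELISA-measured MCP-1 in a human primary endothelial and mononuclear cell co-culture, 24 h after chemical addition under LPS activation.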
# [12] = BSK_LPS_PGE2: BioMAP Diversity Plus: LPS Assay for Prostaglandin E2 (PGE2) Biomarker Activity (AID 2283082); conditions: primary human HUVEC with PBMC; actives raise or lower the signal;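 for AC50: secreted prostaglandin E2 measured by ELISA in LPS-stimulated co-culture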
# Summary of the method: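 HUVEC plus human PBMC co-culture stimulated with LPS; secreted PGE2 quantified by ELISA 24 h after chemical dosing. Activity fitted bidirectionally against DMSO baseline; parallel SRB staining (0.1% SRB after 10% TCA fixation, 560 nm) flags overt cytotoxicity.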
# [13] = read-out: Tissue Factor, F3 (gene 2152); test: BSK_LPS_TissueFactor: BioMAP Diversity Plus: LPS Assay for Tissue Factor Biomarker Activity (AID 2283084); conditions: primary human HUVEC with PBMC; actives raise or lower the signal
# Summary of the method: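 Read-out: CD142 ELISA, 24 h. System: LPS-driven human endothelial/PBMC co-culture. Analysis: up- or down-signal fitted against DMSO.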
# [14] = read-out: Tumor necrosis factor (Homo sapiens) (UniProt P01375); test: BSK_LPS_TNFa: BioMAP Diversity Plus: LPS Assay for Tumour Necrosis Factor alpha (TNFa) Biomarker Activity (AID 2283085); conditions: primary human HUVEC with PBMC; actives raise or lower the signal;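 for AC50: TNFa protein level quantified by ELISA in the co-culture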
# Summary of the method: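 Human umbilical vein endothelial cells co-cultured with PBMC and stimulated with LPS. TNFa was measured by ELISA 24 h after chemical dosing, fitted bidirectionally relative to DMSO.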
# [15] = read-out: Vascular cell adhesion molecule 1 (VCAM1), VCAM1 (gene 7412); test: BSK_LPS_VCAM1: BioMAP Diversity Plus: LPS Assay for Vascular cell adhesion molecule 1 (VCAM1) Biomarker Activity (AID 2283086); conditions: primary human HUVEC with PBMC; actives raise or lower the signal
# Summary of the method: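 Human umbilical vein endothelial cells co-cultured with PBMC and stimulated with LPS; VCAM-1 measured by ELISA 24 h after dosing. Bidirectional curve fitting against DMSO baseline; cytotoxicity tracked in parallel by SRB total-protein staining.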
# CD38, CD38 (gene 952) = test: BSK_SAg_CD38: BioMAP Diversity Plus: SAg Assay for CD38 Biomarker Activity (AID 2283087); conditions: primary human HUVEC with PBMC; actives raise or lower the signal
# Summary of the method: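 Human HUVEC plus PBMC co-culture stimulated with superantigen; CD38 measured by ELISA 24 h after chemical dosing. Fluorescence read-out, bidirectional fit against DMSO; cytotoxicity tracked in parallel by SRB and Alamar Blue.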
# CD40, CD40 (gene 958) [16] = test: BSK_SAg_CD40: BioMAP Diversity Plus: SAg Assay for CD40 Biomarker Activity (AID 2283088); conditions: primary human HUVEC with PBMC; actives raise or lower the signal
# Summary of the method: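 Endpoint derived by fitting increases or decreases versus DMSO controls. CD40 is detected by fluorescence ELISA in a human vascular co-culture of endothelium and PBMC at 24 h.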
# CD69, CD69 (gene 969) = test: BSK_SAg_CD69: BioMAP Diversity Plus: SAg Assay for CD69 Biomarker Activity (AID 2283089); conditions: primary human HUVEC with PBMC; actives raise or lower the signal;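 for AC50: cell surface CD69 protein quantified by ELISA with fluorescence detection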
# Summary of the method: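 Values derive from bidirectional fitting relative to DMSO vehicle. Cells: umbilical vein endothelium plus peripheral blood mononuclear cells, treated 24 h before fluorescent ELISA for CD69.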
# [17] = read-out: Interleukin-1 alpha (IL1a), IL1A (gene 3552); test: BSK_LPS_IL1a: BioMAP Diversity Plus: LPS Assay for Interleukin-1 alpha (IL1a) Biomarker Activity (AID 2283080); conditions: primary human HUVEC with PBMC; actives raise or lower the signal
# Summary of the method: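 Primary human HUVEC and PBMC co-culture stimulated with LPS is dosed and harvested at 24 h. Both increases and decreases in ELISA-measured IL-1a are scored relative to DMSO.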
# [18] = read-out: Macrophage colony-stimulating factor (MCSF), CSF1 (gene 1435); test: BSK_LPS_MCSF: BioMAP Diversity Plus: LPS Assay for Macrophage colony-stimulating factor (MCSF) Biomarker Activity (AID 2283083); conditions: primary human HUVEC with PBMC; actives raise or lower the signal
# Summary of the method: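 Bidirectional fit versus DMSO of ELISA-measured M-CSF in co-cultured human umbilical vein endothelial cells and PBMC, sampled 24 h after dosing.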
# E-selectin (Homo sapiens), sequence (P16581 whole entry, looked up): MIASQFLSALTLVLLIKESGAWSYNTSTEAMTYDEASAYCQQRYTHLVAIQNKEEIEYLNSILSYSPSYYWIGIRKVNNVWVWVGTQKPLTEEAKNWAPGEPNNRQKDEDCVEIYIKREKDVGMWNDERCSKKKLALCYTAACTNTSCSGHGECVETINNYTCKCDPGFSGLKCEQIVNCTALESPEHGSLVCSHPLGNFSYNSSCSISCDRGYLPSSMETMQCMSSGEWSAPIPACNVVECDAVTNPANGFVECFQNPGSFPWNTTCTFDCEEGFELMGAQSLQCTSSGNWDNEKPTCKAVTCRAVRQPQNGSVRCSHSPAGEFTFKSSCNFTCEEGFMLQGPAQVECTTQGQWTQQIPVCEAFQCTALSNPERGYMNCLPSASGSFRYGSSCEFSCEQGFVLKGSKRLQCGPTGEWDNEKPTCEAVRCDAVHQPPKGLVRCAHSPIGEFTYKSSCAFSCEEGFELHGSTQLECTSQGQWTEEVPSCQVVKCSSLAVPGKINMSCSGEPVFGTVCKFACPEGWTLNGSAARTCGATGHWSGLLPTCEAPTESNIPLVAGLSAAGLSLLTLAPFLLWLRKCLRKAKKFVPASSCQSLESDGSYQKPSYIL
# Tumor necrosis factor (Homo sapiens), sequence (P01375 whole entry, looked up): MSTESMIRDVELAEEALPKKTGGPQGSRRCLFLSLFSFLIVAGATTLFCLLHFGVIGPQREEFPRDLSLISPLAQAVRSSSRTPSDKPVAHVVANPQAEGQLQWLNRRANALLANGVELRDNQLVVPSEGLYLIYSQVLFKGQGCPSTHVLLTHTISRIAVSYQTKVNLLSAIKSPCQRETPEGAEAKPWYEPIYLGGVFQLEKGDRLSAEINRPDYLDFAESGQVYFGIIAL
compound,measurement,setting,value
O=c1[nH]cnc2c1ncn2[C@H]1CC[C@@H](CO)O1,outcome,[1],inactive
same,outcome,[2],inactive
same,outcome,[3],inactive
same,outcome,[4],inactive
same,outcome,[5],inactive
same,outcome,[6],inactive
same,outcome,"CD40, CD40 (gene 958) [7]",inactive
same,outcome,[8],inactive
same,outcome,[9],inactive
same,outcome,[10],inactive
same,outcome,[11],inactive
same,outcome,[12],inactive
same,outcome,[13],inactive
same,outcome,[14],inactive
same,outcome,[15],inactive
same,outcome,"CD38, CD38 (gene 952)",inactive
same,outcome,"CD40, CD40 (gene 958) [16]",inactive
same,outcome,"CD69, CD69 (gene 969)",inactive
COS(C)(=O)=O,outcome,[1],inactive
same,outcome,[2],inactive
same,outcome,[3],inactive
same,outcome,[4],inactive
same,outcome,[5],inactive
same,outcome,[6],inactive
same,outcome,"CD40, CD40 (gene 958) [7]",inactive
same,outcome,[8],inactive
same,outcome,[9],inactive
same,outcome,[10],inactive
same,outcome,[17],inactive
same,outcome,[11],inactive
same,outcome,[12],inactive
same,outcome,[18],inactive
same,outcome,[13],inactive
same,outcome,[14],inactive
same,outcome,[15],inactive
same,outcome,"CD38, CD38 (gene 952)",inactive
same,outcome,"CD40, CD40 (gene 958) [16]",inactive
same,outcome,"CD69, CD69 (gene 969)",inactive
CC[C@H](C)C(=O)O[C@H]1C[C@H](O)C=C2C=C[C@H](C)[C@H](CC[C@@H](O)C[C@@H](O)CC(=O)O)[C@H]21,outcome,[1],inactive
same,outcome,[2],inactive
same,outcome,[3],inactive
same,outcome,[4],inactive
same,outcome,[5],inactive
same,outcome,[6],inactive
same,outcome,"CD40, CD40 (gene 958) [7]",inactive
same,outcome,[8],inactive
same,outcome,[9],inactive
same,outcome,[10],inactive
same,outcome,[17],inactive
same,outcome,[12],inactive
same,outcome,[18],inactive
same,outcome,[13],inactive
same,outcome,[14],inactive
same,outcome,[15],inactive
same,outcome,"CD38, CD38 (gene 952)",inactive
same,outcome,"CD40, CD40 (gene 958) [16]",inactive
same,outcome,"CD69, CD69 (gene 969)",inactive
Cn1c(=O)c2[nH]cnc2n(C)c1=O,outcome,[1],inactive
same,outcome,[2],inactive
same,outcome,[3],inactive
same,outcome,[4],inactive
same,outcome,[5],inactive
same,outcome,[6],inactive
same,outcome,"CD40, CD40 (gene 958) [7]",inactive
same,outcome,[8],inactive
same,outcome,[9],inactive
same,outcome,[10],inactive
same,outcome,[17],inactive
same,outcome,[11],inactive
same,outcome,[12],inactive
same,outcome,[18],inactive
same,outcome,[13],inactive
same,outcome,[14],inactive
same,outcome,[15],inactive
same,outcome,"CD38, CD38 (gene 952)",inactive
same,outcome,"CD40, CD40 (gene 958) [16]",inactive
same,outcome,"CD69, CD69 (gene 969)",inactive
CC(C)c1nnc2ccc(-c3ocnc3-c3cc(F)ccc3F)cn12,outcome,[1],inactive
same,outcome,[2],inactive
same,outcome,[3],inactive
same,outcome,[4],inactive
same,outcome,[5],inactive
same,outcome,[6],inactive
same,outcome,"CD40, CD40 (gene 958) [7]",inactive
same,AC50,[8],248 nM (active)
same,AC50,[9],148 nM (active)
same,outcome,[10],inactive
same,AC50,[17],148 nM (active)
same,AC50,[11],4600 nM (active)
same,AC50,[12],346 nM (active)
same,outcome,[18],inactive
same,AC50,[13],356 nM (active)
same,AC50,[14],148 nM (active)
same,AC50,[15],979 nM (active)
same,outcome,"CD38, CD38 (gene 952)",inactive
same,outcome,"CD40, CD40 (gene 958) [16]",inactive
same,AC50,"CD69, CD69 (gene 969)",3590 nM (active)
NC(=O)N1c2ccccc2C=Cc2ccccc21,outcome,[1],inactive
same,outcome,[2],inactive
same,outcome,[3],inactive
same,outcome,[4],inactive
same,outcome,[5],inactive
same,outcome,[6],inactive
same,outcome,"CD40, CD40 (gene 958) [7]",inactive
same,outcome,[8],inactive
same,outcome,[9],inactive
same,outcome,[10],inactive
same,outcome,[11],inactive
same,outcome,[12],inactive
same,outcome,[18],inactive
same,outcome,[13],inactive
same,outcome,[14],inactive
same,outcome,[15],inactive
same,outcome,"CD38, CD38 (gene 952)",inactive
same,outcome,"CD40, CD40 (gene 958) [16]",inactive
same,outcome,"CD69, CD69 (gene 969)",inactive

# Source: PubChem BioAssay (EPA / NIEHS)
